Common to all, as to assay: DAPPL (digital affinity profiling via proximity ligation, sequencing); 10 mM Tris-HCl pH 7.5, 50 mM NaCl, 1 mM DTT, 4% glycerol, room temperature, 30 min; GST-TFs on glutathione beads, 16-mer random dsDNA library, 0.1% formaldehyde crosslink after washing; high values mean tight binding
For test [1], the target named is T1, FLI1 (Homo sapiens, UniProt Q01543 1-452).
T1 sequence: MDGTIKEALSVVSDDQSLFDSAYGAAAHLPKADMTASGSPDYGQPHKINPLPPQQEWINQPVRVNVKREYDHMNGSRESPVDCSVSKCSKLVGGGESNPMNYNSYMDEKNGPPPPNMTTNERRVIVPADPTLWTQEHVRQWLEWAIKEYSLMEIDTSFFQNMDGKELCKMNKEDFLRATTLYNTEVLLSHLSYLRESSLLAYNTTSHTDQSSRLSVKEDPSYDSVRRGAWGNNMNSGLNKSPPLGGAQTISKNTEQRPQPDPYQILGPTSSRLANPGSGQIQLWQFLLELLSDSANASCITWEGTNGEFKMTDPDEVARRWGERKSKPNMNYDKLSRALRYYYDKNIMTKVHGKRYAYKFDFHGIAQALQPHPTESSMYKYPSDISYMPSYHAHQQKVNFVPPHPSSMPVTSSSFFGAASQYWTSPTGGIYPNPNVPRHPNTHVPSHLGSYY
Conditions: protein: recombinant; tags: N-terminal GST; dsDNA, one strand shown. The procedure, abridged:
(§1)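 Pools of DNA-barcoded human transcription factors, expressed in yeast as GST fusions on glutathione beads and combined with a tag-only sample, were incubated with 200 nmole of a 16-mer random double-stranded DNA library. Incubation took 30 min at room temperature in Tris/NaCl/DTT/glycerol buffer and was followed by washing, 0.1% formaldehyde crosslinking, proximity ligation (BsaI/T4 ligase, 1 h, 37 °C), PCR amplification and sequencing on an Illumina NextSeq500. Binding signal is the ratio of a hexamer's read frequency for a factor to its frequency for the tag-only sample.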

Test [2] deals with T2, ELK1 (Homo sapiens, UniProt P19419 1-428).
T2 sequence: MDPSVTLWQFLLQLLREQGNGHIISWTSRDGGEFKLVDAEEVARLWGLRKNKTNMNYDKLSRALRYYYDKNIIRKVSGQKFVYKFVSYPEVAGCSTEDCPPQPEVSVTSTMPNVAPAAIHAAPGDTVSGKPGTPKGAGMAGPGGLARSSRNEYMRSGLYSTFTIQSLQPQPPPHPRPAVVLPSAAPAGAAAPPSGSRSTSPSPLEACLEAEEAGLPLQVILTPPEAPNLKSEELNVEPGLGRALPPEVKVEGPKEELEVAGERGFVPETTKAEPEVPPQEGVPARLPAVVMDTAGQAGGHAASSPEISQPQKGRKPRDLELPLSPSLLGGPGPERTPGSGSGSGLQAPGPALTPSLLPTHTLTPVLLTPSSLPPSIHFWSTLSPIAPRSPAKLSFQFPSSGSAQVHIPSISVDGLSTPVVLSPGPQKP
The conditions noted are these: protein: recombinant; tags: N-terminal GST; dsDNA, one strand shown. An outline of the steps: as §1

Test [3] deals with T3, GABPA (Homo sapiens, UniProt Q06546 1-454).
T3 sequence: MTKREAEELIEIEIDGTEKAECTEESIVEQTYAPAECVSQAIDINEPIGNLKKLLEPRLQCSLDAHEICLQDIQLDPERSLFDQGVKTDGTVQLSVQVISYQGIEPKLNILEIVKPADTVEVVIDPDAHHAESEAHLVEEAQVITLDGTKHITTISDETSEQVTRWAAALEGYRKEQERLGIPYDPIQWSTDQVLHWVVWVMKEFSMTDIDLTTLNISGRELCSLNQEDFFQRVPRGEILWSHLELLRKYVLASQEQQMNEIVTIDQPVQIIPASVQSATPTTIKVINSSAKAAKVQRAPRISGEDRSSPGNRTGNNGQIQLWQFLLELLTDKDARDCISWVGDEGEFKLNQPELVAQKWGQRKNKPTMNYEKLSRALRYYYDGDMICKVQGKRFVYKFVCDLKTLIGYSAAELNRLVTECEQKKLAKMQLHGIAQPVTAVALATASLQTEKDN
Conditions: protein: recombinant; tags: N-terminal GST; dsDNA, one strand shown. The procedure, abridged:
as §1

Test [4] concerns the target T4, ERG (Homo sapiens, UniProt P11308 1-479).
T4 sequence: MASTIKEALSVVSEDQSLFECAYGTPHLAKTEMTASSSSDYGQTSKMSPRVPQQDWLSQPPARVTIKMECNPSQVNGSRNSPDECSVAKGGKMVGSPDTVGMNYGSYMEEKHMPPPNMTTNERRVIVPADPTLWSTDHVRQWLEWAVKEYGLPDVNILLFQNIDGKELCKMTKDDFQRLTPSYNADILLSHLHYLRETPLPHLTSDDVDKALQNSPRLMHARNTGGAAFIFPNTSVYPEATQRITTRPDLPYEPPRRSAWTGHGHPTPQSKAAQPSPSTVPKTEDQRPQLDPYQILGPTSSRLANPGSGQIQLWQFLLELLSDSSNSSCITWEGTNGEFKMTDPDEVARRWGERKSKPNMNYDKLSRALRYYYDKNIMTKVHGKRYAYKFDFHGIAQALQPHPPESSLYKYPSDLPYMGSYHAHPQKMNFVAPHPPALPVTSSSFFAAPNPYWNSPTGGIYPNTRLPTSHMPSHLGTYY
The conditions noted are these: protein: recombinant; tags: N-terminal GST; dsDNA, one strand shown. The procedure, abridged: as §1

In test [5] the target is ELF1 (Homo sapiens, UniProt P32519 1-619). The conditions noted are these: protein: recombinant; tags: N-terminal GST; dsDNA, one strand shown. The procedure, abridged: as §1
Sequence of ELF1 (P32519 whole entry): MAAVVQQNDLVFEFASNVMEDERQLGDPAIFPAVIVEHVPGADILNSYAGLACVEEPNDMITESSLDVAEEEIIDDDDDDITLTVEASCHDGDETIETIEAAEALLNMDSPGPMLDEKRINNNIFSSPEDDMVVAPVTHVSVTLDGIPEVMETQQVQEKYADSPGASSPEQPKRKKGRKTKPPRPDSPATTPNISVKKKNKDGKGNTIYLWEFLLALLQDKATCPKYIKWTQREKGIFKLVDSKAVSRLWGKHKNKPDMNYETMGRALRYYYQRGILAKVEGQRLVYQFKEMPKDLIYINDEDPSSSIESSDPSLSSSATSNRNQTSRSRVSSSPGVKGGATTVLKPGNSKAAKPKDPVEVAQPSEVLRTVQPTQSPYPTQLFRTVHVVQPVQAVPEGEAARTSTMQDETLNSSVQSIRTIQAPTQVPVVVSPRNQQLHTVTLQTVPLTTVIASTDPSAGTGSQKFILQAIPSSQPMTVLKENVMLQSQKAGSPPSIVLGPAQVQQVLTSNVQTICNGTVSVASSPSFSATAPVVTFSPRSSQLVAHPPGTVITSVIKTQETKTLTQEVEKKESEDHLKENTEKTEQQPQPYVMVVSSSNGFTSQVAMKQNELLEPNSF
Test [6] concerns the target T5, EHF (Homo sapiens, UniProt Q9NZC4 1-300).
T5 sequence: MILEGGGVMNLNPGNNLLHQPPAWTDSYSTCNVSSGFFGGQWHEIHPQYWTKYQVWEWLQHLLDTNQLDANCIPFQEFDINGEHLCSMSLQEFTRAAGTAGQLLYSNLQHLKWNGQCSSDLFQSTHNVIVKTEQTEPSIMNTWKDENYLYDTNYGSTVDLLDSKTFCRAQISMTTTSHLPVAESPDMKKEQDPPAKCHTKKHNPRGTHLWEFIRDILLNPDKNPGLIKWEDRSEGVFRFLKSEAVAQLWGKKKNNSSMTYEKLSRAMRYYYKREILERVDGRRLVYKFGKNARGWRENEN
The conditions noted are these: protein: recombinant; tags: N-terminal GST; dsDNA, one strand shown. The procedure, abridged:
as §1

For test [7], the target named is SPI1 (Homo sapiens, UniProt P17947 1-270). The conditions noted are these: protein: recombinant; tags: N-terminal GST; dsDNA, one strand shown. The procedure, abridged:
as §1

For test [8], the target named is SPIB (Homo sapiens, UniProt Q01892 1-262). The conditions noted are these: protein: recombinant; tags: N-terminal GST; dsDNA, one strand shown. The procedure, abridged:
as §1

The target of test [9] is T6, FEV (Homo sapiens, UniProt Q99581 1-238).
T6 sequence: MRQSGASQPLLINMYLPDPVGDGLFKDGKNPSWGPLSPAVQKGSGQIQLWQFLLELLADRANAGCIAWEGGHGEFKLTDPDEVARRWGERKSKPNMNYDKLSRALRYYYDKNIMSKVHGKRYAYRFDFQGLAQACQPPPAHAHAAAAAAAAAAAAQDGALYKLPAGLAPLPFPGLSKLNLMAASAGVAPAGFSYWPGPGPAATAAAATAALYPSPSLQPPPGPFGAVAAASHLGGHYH
Conditions: protein: recombinant; tags: N-terminal GST; dsDNA, one strand shown. An outline of the steps: as §1

Test [10] concerns the target ETV5 (Homo sapiens, UniProt P41161 1-510). The conditions noted are these: protein: recombinant; tags: N-terminal GST; dsDNA, one strand shown. An outline of the steps: as §1
For test [11], the target named is HSF1 (Homo sapiens, UniProt Q00613 1-529). Conditions: protein: recombinant; tags: N-terminal GST; chain copies: 3; dsDNA, one strand shown. The procedure, abridged:
as §1

The target in test [12] is T7, SPIC (Homo sapiens, UniProt Q8N5J4 1-248).
T7 sequence: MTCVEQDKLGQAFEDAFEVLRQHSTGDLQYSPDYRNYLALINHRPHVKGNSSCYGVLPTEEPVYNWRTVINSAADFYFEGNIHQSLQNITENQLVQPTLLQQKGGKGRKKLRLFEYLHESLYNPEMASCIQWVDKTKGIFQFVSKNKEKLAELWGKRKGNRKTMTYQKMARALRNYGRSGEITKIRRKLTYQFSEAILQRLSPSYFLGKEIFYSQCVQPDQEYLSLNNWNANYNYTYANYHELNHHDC
Conditions: protein: recombinant; tags: N-terminal GST; dsDNA, one strand shown. An outline of the steps:
as §1

The target of test [13] is ELF4 (Homo sapiens, UniProt Q99607 1-663). The conditions noted are these: protein: recombinant; tags: N-terminal GST; dsDNA, one strand shown. The procedure, abridged:
as §1

The target in test [14] is T8, ELK4 (Homo sapiens, UniProt P28324-2 1-405).
T8 sequence: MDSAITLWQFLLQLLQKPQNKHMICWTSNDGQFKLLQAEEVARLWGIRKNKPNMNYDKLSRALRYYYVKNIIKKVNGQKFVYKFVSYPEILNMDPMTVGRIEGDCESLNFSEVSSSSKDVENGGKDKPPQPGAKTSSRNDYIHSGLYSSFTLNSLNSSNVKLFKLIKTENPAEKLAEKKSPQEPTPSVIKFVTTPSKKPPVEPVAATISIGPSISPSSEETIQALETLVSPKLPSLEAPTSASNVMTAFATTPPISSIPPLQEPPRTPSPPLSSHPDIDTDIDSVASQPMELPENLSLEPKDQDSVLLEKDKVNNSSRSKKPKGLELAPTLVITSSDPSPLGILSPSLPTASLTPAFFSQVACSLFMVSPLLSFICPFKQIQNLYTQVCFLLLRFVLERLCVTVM
The conditions noted are these: protein: recombinant; tags: N-terminal GST; dsDNA, one strand shown. An outline of the steps: as §1

The target in test [15] is T9, ETV2 (Homo sapiens, UniProt O00321 1-342).
T9 sequence: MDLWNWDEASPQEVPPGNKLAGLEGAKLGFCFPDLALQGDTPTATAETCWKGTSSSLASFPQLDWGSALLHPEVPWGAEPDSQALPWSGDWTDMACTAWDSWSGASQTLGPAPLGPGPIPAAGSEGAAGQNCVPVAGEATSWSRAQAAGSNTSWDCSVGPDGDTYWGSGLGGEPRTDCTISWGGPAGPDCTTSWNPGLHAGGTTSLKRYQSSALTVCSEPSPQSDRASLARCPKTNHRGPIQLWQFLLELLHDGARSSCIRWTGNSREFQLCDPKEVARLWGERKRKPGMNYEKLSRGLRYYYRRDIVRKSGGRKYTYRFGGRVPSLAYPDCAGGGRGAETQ
The conditions noted are these: protein: recombinant; tags: N-terminal GST; dsDNA, one strand shown. The procedure, abridged: as §1

The target in test [16] is T10, ELF3 (Homo sapiens, UniProt P78545 1-371).
T10 sequence: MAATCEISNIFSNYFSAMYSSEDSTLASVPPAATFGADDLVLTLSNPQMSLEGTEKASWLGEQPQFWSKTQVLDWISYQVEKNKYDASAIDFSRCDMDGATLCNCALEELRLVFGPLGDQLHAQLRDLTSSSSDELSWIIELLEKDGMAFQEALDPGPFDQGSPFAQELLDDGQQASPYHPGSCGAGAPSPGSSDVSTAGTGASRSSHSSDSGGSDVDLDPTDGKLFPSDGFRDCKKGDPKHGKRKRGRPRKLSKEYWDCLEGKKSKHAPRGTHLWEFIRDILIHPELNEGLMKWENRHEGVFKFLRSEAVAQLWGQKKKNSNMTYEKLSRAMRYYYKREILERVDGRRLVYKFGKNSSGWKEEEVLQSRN
Conditions: protein: recombinant; tags: N-terminal GST; dsDNA, one strand shown. An outline of the steps:
as §1

Test [17] deals with CRX (Homo sapiens, UniProt O43186 1-299). The conditions noted are these: protein: recombinant; tags: N-terminal GST; dsDNA, one strand shown. The procedure, abridged:
as §1

In test [18] the target is ETV1 (Homo sapiens, UniProt P50549 1-477). The conditions noted are these: protein: recombinant; tags: N-terminal GST; dsDNA, one strand shown. The procedure, abridged:
as §1

Sequence of ETV1 (P50549 whole entry): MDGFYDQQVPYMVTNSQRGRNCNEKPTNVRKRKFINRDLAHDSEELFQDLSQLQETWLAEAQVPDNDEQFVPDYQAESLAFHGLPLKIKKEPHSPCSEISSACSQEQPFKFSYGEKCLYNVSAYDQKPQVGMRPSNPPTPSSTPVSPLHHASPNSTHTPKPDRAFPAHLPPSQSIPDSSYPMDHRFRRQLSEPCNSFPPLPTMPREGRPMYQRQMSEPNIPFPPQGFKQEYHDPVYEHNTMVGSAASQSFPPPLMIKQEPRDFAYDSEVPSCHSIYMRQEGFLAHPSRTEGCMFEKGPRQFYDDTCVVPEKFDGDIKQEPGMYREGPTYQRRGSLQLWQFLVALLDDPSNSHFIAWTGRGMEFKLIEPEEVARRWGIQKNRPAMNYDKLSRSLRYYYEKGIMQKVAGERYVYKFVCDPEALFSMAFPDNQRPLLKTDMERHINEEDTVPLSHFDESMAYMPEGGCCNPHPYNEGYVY
Sequence of ELF4 (Q99607 whole entry): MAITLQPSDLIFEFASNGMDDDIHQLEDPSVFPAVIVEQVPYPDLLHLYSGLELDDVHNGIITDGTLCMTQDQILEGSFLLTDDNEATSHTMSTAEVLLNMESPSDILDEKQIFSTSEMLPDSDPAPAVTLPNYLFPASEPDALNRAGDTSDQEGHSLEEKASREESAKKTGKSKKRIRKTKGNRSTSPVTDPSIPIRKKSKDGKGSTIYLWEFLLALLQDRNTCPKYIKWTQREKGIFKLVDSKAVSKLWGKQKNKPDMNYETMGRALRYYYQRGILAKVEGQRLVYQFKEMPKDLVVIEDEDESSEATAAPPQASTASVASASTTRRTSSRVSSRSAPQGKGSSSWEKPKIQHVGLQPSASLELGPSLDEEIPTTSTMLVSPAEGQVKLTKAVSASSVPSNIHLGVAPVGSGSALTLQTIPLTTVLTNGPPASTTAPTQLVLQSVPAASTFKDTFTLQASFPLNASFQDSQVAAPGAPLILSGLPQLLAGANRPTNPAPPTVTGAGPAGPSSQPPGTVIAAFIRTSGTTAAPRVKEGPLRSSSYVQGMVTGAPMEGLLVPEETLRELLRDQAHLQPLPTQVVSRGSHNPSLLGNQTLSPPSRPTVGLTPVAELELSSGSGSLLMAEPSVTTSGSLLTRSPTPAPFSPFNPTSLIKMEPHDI
Sequence of HSF1 (Q00613 whole entry): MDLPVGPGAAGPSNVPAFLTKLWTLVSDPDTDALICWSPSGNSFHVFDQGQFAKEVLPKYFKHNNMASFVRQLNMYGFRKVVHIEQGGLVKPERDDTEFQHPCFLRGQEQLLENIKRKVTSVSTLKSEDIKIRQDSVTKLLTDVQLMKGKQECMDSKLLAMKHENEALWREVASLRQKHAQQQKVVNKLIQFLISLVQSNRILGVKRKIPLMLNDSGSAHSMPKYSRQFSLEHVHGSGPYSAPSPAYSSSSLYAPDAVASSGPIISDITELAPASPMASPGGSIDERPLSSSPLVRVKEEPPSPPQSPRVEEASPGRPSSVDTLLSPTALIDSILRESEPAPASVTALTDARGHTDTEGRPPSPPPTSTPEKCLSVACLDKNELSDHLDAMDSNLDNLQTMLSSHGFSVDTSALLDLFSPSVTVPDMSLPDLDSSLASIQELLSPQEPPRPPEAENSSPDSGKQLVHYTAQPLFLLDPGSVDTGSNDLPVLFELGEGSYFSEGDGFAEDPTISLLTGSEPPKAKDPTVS
Sequence of CRX (O43186 whole entry): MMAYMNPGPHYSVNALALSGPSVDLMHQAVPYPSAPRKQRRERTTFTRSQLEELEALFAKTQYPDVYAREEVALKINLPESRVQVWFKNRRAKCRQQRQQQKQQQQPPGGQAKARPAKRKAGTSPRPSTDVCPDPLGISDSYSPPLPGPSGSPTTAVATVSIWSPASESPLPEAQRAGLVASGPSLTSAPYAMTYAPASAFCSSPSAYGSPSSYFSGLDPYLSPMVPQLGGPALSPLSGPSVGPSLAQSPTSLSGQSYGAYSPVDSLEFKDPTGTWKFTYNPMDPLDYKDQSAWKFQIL
Sequence of SPIB (Q01892 whole entry): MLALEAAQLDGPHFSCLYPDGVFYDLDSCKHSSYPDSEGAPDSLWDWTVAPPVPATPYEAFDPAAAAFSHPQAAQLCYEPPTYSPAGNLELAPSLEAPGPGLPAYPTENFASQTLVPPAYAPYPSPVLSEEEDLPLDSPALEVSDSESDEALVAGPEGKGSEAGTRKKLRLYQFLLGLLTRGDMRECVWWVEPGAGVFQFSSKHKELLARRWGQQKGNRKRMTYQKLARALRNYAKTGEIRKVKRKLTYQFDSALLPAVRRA
Sequence of ETV5 (P41161 whole entry): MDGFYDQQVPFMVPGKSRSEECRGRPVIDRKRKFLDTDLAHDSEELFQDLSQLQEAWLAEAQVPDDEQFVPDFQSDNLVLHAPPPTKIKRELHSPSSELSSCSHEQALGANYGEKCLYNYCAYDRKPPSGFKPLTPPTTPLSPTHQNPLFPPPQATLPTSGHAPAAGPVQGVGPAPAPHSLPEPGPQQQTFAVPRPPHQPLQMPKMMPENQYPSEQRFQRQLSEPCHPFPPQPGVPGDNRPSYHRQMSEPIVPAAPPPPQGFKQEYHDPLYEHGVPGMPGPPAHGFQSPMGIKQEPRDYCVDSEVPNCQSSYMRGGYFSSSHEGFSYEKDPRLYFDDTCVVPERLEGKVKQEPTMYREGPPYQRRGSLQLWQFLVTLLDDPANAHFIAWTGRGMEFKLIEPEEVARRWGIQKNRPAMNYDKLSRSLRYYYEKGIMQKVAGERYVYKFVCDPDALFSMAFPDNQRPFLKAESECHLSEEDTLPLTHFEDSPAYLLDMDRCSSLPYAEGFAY

In the case of GTATAA, the binding signal is 1.02 fold enrichment (6-mer frequency, TF over GST control) in test [1]; 1.21 fold enrichment (6-mer frequency, TF over GST control) in [2]; 1.06 fold enrichment (6-mer frequency, TF over GST control) in [3]; 1.06 fold enrichment (6-mer frequency, TF over GST control) in [4]; 1.06 fold enrichment (6-mer frequency, TF over GST control) in test [5]; 1.09 fold enrichment (6-mer frequency, TF over GST control) in test [6]. For the same sequence, the binding signal in [7] is 1.12 fold enrichment (6-mer frequency, TF over GST control); in test [8], 1.19 fold enrichment (6-mer frequency, TF over GST control); in [9], 1.01 fold enrichment (6-mer frequency, TF over GST control); in test [10] it was 1.1 fold enrichment (6-mer frequency, TF over GST control); in [11], 1.16 fold enrichment (6-mer frequency, TF over GST control); in [12] it was 1.07 fold enrichment (6-mer frequency, TF over GST control). Also, the binding signal in [13] was 1.05 fold enrichment (6-mer frequency, TF over GST control); in [14], 1.08 fold enrichment (6-mer frequency, TF over GST control); in [15], 1.18 fold enrichment (6-mer frequency, TF over GST control); in [16], 1.14 fold enrichment (6-mer frequency, TF over GST control); in test [17] it was 1.41 fold enrichment (6-mer frequency, TF over GST control); in [18] it was 1.14 fold enrichment (6-mer frequency, TF over GST control).
